DT40 TDP1 CPT: growth inhibition of DT40 Tdp1-/-;hTDP1 cells with camptothecin (screen for TDP1 inhibitors); chicken DT40 Tdp1-/-;hTDP1 cells + 20 nM CPT, ATP luminescence, 48 h; Potency, µM (titrated, usually from 46.2 µM), hits mostly inhibitors; hit rate 12% among 420,000; AID 686979; note: nearly all actives have a fitted effect of over 55% in size
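Chicken DT40 Tdp1-/- cells complemented with human TDP1, 400 cells/well, exposed to compounds plus 20 nM camptothecin for at least 48 h at 37 C; viability read as ATP content by CellTiter-Glo luminescence.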
KB-V1 MDR tox: KB-V1 MDR subline cytotoxicity. KB-V1 MDR cells viability, CellTiter-Glo, 72 h. Potency, µM (titrated, usually from 46.1 µM), usual class: cytotoxic. hit rate 3.4% among 400,000. AID 1347076; note: nearly all actives have a fitted effect of over 60% in size
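KB-V1 MDR subline cells in DMEM (phenol-red free, 10% FBS) exposed to compounds in qHTS concentration series for 72 h at 37 degrees C. Viability read by CellTiter-Glo luminescence; concentration-effect curves fitted after normalization and correction.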
KB-3-1 cytotox: kills parental KB-3-1 adenocarcinoma cells. KB-3-1 viability, CellTiter-Glo ATP luminescence, 72 h. Potency, µM (highest dose often 46.1 µM), usual class: cytotoxic. hit rate 1.4% among 400,000. AID 1347075; note: nearly all actives have a fitted effect of over 60% in size
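Here the drug-naive KB-3-1 line serves as comparator for MDR sub-line selectivity; cells received compound titrations, 72 h at 37 °C, then CellTiter-Glo readout.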
HT1080 IDH1KD tx: HT-1080 IDH1 knockdown cell toxicity (counter line). AID 686971. hit rate 2% among 360,000. HT-1080 IDH1 knockdown viability, ATP luminescence, 48 h. Potency, µM (doses to about 46.1 µM), most hits filed as cytotoxic
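Using the IDH1-knockdown HT-1080 line run in the same batch and compound series as the NT line, viability after 48 h at 37 °C was determined by CellTiter-Glo luminescence and expressed as % activity.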
TDP1 cell noCPT: qHTS for Inhibitors of human tyrosyl-DNA phosphodiesterase 1 (TDP1): qHTS in cells in absence of CPT; DT40 Tdp1-/- hTDP1 cells, no CPT, ATP luminescence, 48 h; Potency, µM (doses to about 46.2 µM), hits mostly inhibitors; hit rate 15% among 420,000; AID 686978, 2013; note: nearly all actives have a fitted effect of over 55% in size
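Growth of hTDP1-complemented DT40 Tdp1-knockout cells is measured by ATP luminescence after at least 48 hr compound exposure at 37 °C, with DMSO substituting for the 20 nM CPT used in the parallel screen.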
HT1080-NT tox: kills 2HG-producing HT-1080-NT fibrosarcoma cells. hit rate 1.6% among 360,000. Potency, µM (highest dose often 46.1 µM), most hits filed as cytotoxic. HT-1080-NT fibrosarcoma viability, CellTiter-Glo ATP luminescence, 48 h. AID 686970;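 note: NT is the 2HG producing partner of a matched IDH1 knockdown line; nearly all actives have a fitted effect of over 55% in size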
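Viability of the 2HG-overproducing fibrosarcoma line after 48 hours of compound exposure at 37 degrees C was determined by luminescence with CellTiter-Glo, and concentration-effect curves were then fitted and categorized.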
Of the large screens only hits and unclear results are named; the others gave an inactive call. In the library only some 19% were active in any assay of this set; here they are far more common. Calls come from the whole dose curve; as a rule, active = well fitted curve in the direction sought with a large enough effect; inconclusive = small, poorly fitted or top-dose-only effect, or another doubt; inactive = no such curve, though single readings can be large; an effect the other way counts as inactive or inconclusive.

COc1ccccc1C(=O)N(CN1CCCC1=O)c1cccc(Cl)c1	DT40 TDP1 CPT inconclusive, TDP1 cell noCPT inconclusive
CCCC(O)(c1ccc(Cl)cc1)C(CN1CCOCC1)c1ccc(Cl)cc1 (stereo unspecified)	DT40 TDP1 CPT inconclusive, KB-V1 MDR tox 16.4µM, KB-3-1 cytotox inconclusive, HT1080 IDH1KD tx inconclusive, TDP1 cell noCPT inconclusive, HT1080-NT tox inconclusive
c1ccc(C[C@H]2CN=C(Nc3ccccc3)N2CC2CCC2)cc1	DT40 TDP1 CPT inconclusive, TDP1 cell noCPT inconclusive
Cc1ncsc1CCSc1nc2ccccc2c(=O)n1C	DT40 TDP1 CPT inconclusive, TDP1 cell noCPT 23µM
Cc1ccccc1-c1csc(C(O)c2ccccc2)n1 (stereo unspecified)	none
CC(/C=N/NC(=O)CNc1n[nH]c(=O)[nH]c1=O)c1ccccc1 (stereo unspecified)	none
CN(C)c1ccnc2sc(C(N)=O)c(N)c12	DT40 TDP1 CPT 1.6µM, TDP1 cell noCPT inconclusive
Cc1ccc(-c2nnn(CC(=O)N(c3ccc(F)cc3)C(C(=O)NC3CCCC3)c3ccco3)n2)o1 (stereo unspecified)	DT40 TDP1 CPT 14.6µM, KB-V1 MDR tox inconclusive, TDP1 cell noCPT inconclusive
O=[N+]([O-])c1nn(-c2ccc(Cl)cc2)n(O)c1=NCc1ccncc1	DT40 TDP1 CPT 5.17µM, TDP1 cell noCPT 10.3µM
S=C(NCc1ccco1)N/N=C/c1ccncc1	none
CCN(CC)CC(=O)N1c2ccccc2CCc2ccc(NC(=O)c3cc(OC)c(OC)c(OC)c3)cc21	HT1080 IDH1KD tx inconclusive
O=C(O)c1cc([N+](=O)[O-])ccc1C(=O)Nc1ccccc1	none
CC(=O)c1ccc(N2C(=O)N(Cc3cccc(C(F)(F)F)c3)c3ccccc3S2(=O)=O)cc1	DT40 TDP1 CPT 16µM, KB-3-1 cytotox inconclusive, TDP1 cell noCPT 15µM (no result: HT1080 IDH1KD tx, HT1080-NT tox)
CCc1cccc(CC)c1NC(=S)Nc1cccc(Cl)c1Cl	DT40 TDP1 CPT 18µM, TDP1 cell noCPT inconclusive
CC1CCCN(C(=O)CSc2nnc(-c3c[nH]c4ccccc34)o2)C1 (stereo unspecified)	DT40 TDP1 CPT inconclusive, TDP1 cell noCPT inconclusive, HT1080-NT tox inconclusive
CCOC(=O)C1=C(C)N(c2ccc(C)cc2)C(=O)/C1=C\c1cccs1	DT40 TDP1 CPT inconclusive, KB-V1 MDR tox inconclusive
O=C1[C@@H](Oc2ccccc2)[C@@H](c2ccccc2)N1c1cccnc1	DT40 TDP1 CPT inconclusive, TDP1 cell noCPT 13µM
CCOC(=O)COc1cccc2c(=O)n(CC(=O)NCc3ccc(F)cc3)ccc12	DT40 TDP1 CPT 0.58µM, KB-V1 MDR tox 1.5µM, KB-3-1 cytotox 0.58µM, HT1080 IDH1KD tx 1µM, TDP1 cell noCPT 0.52µM, HT1080-NT tox 1.2µM
CN(C)c1ncc(C(=O)NCc2ccccc2Cl)cn1	none (no result: HT1080 IDH1KD tx, HT1080-NT tox)
CC(C)(C)NC(=O)Nc1nnc(-c2ccncc2)s1	KB-3-1 cytotox inconclusive (no result: DT40 TDP1 CPT, HT1080 IDH1KD tx, TDP1 cell noCPT, HT1080-NT tox)
O=C(O)CNC(=O)CNC(=O)CNC(=O)CSC(=O)c1ccccc1	none (no result: KB-V1 MDR tox, KB-3-1 cytotox, HT1080 IDH1KD tx, HT1080-NT tox)
CN(C)c1ccc(C(=N)Cc2ccc3ccccc3n2)cc1	DT40 TDP1 CPT 21µM, TDP1 cell noCPT inconclusive
Cc1c(NC(=O)c2cc3ccccc3o2)cccc1-n1cnnn1	DT40 TDP1 CPT inconclusive, TDP1 cell noCPT inconclusive
CCN(CC)CCCN(Cc1cc2cc(OC)ccc2[nH]c1=O)C(=O)Nc1ccc(F)cc1	DT40 TDP1 CPT 16.4µM, HT1080 IDH1KD tx inconclusive, TDP1 cell noCPT 20.6µM, HT1080-NT tox inconclusive
O=C(C[C@@H]1C/C=C\C[C@H](Cc2ccc(F)cc2)C(=O)OCCNC1=O)N[C@H](CO)Cc1ccccc1	DT40 TDP1 CPT inconclusive, KB-V1 MDR tox inconclusive, TDP1 cell noCPT 16.4µM
O=Cc1c(-[n+]2ccccc2)nc([O-])n1-c1ccccc1	DT40 TDP1 CPT inconclusive, KB-V1 MDR tox inconclusive, KB-3-1 cytotox inconclusive, TDP1 cell noCPT 18µM
Cc1ccccc1CNC(=O)C(=O)NCCC1CCCCN1S(=O)(=O)c1cccs1 (stereo unspecified)	DT40 TDP1 CPT 18µM, KB-V1 MDR tox inconclusive, TDP1 cell noCPT inconclusive
COc1ccc(CNC(=O)CN(C(=O)CCC(=O)Nc2nccs2)c2ccccc2C)cc1	TDP1 cell noCPT inconclusive
Cc1cc2nc(SCCOC(=O)Nc3cccc(Cl)c3)nc(C)c2cc1C	none

High-throughput results: PubChem, National Center for Advancing Translational Sciences (NCATS)
